Source: PubChem (National Center for Advancing Translational Sciences (NCATS))
Hits are enriched below; roughly 19% of the tested compounds scored in any of these assays.
DT40 TDP1 no CPT: qHTS for Inhibitors of human tyrosyl-DNA phosphodiesterase 1 (TDP1): qHTS in cells in absence of CPT; Potency, µM (highest dose often 46.2 µM), hits mostly inhibitors; actives 15% (n = 420,000); DT40 Tdp1-/- hTDP1 cells, no CPT, ATP luminescence, 48 h; note: nearly all actives have a fitted effect of over 55% in size
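Readout: luminescence from CellTiter-Glo after 30 min in the dark at RT. Cells: DT40 Tdp1-/- with stable hTDP1, 400/well. Exposure: compounds alone, ≥48 hr, 37 °C.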
HT1080 IDH1KD tx: qHTS for induction of synthetic lethality in tumor cells producing 2HG: qHTS for the HT-1080-IDH1KD cell line | HT-1080 IDH1 knockdown viability, ATP luminescence, 48 h | Potency, µM (titrated, usually from 46.1 µM), actives largely listed as cytotoxic | actives 2% (n = 360,000)
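Luminescent ATP read-out (CellTiter-Glo, 10 min at room temperature) after 48 h compound exposure at 37 °C gave viability of IDH1-knockdown HT-1080 cells. Activity was normalised to DMSO and cell-free wells, then fitted as concentration-response curves.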
TDP1 cell CPT: qHTS for Inhibitors of human tyrosyl-DNA phosphodiesterase 1 (TDP1): qHTS in cells in presence of CPT; chicken DT40 Tdp1-/-;hTDP1 cells + 20 nM CPT, ATP luminescence, 48 h; actives 12% (n = 420,000); Potency, µM (top dose mostly 46.2 µM), hits mostly inhibitors; note: nearly all actives have a fitted effect of over 55% in size
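Chicken DT40 Tdp1-/- cells stably complemented with human TDP1 were seeded at 400 cells/well in medium containing 20 nM camptothecin, exposed to pin-transferred compounds, and grown at 37 °C for at least 48 hr. Viability was read as ATP luminescence.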
KB-V1 MDR tox: qHTS assay for MDR1-selective chemotherapeutics: Primary screen using the drug-selected MDR subline cells KB-V1 | actives 3.4% (n = 400,000) | Potency, µM (highest dose often 46.1 µM), actives largely listed as cytotoxic | KB-V1 MDR cells viability, CellTiter-Glo, 72 h | AID 1347076, 2019; note: nearly all actives have a fitted effect of over 60% in size
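Cells of the MDR subline KB-V1 are plated, dosed with compound at multiple concentrations, and incubated 72 h at 37 degrees C; CellTiter-Glo is then added and luminescence read after 10 min.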
HT1080-NT tox: qHTS for induction of synthetic lethality in tumor cells producing 2HG: qHTS for the HT-1080-NT fibrosarcoma cell line | HT-1080-NT fibrosarcoma viability, CellTiter-Glo ATP luminescence, 48 h | Potency, µM (top dose mostly 46.1 µM), hits mostly cytotoxic | actives 1.6% (n = 360,000) | AID 686970, 2013;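 note: NT is the 2HG producing partner of a matched IDH1 knockdown line; nearly all actives have a fitted effect of over 55% in size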
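HT-1080-NT fibrosarcoma cells (2HG-overproducing), 750 cells/well in RPMI with 5% FBS, dosed after 2 h and incubated 48 h at 37C. CellTiter-Glo luminescence normalized to DMSO and no-cell wells; concentration-response curves fitted and classed.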
KB-3-1 cytotox: qHTS assay for MDR1-selective chemotherapeutics: Primary screen using the parental adenocarcinoma cell KB-3-1; KB-3-1 viability, CellTiter-Glo ATP luminescence, 72 h; Potency, µM (series often up to 46.1 µM), usual class: cytotoxic; actives 1.4% (n = 400,000); AID 1347075, 2019; note: nearly all actives have a fitted effect of over 60% in size
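Luminescent ATP read-out (CellTiter-Glo) measures survival of drug-naive KB-3-1 cells after 72 h compound exposure at 37 °C. Titration series was screened from lowest to highest concentration, with DMSO vehicle plates as background controls.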
Large screens that a line does not name were inactive. Calls come from the whole dose curve; as a rule, active = well fitted curve in the direction sought with a large enough effect; inconclusive = small, poorly fitted or top-dose-only effect, or another doubt; inactive = no such curve, though single readings can be large; an effect the other way counts as inactive or inconclusive.

O=C(CSc1nnnn1-c1ccccc1)Nc1ccc(N2CCOCC2)cc1	KB-V1 MDR tox inconclusive
Cc1cccc(C)c1NC(=O)CC(C)c1ccccc1 (centres undefined)	none
O=C(Nc1nnc(-c2ccncc2)o1)c1ccc(Br)s1	DT40 TDP1 no CPT 13µM, HT1080 IDH1KD tx inconclusive, TDP1 cell CPT 15µM, KB-V1 MDR tox inconclusive, KB-3-1 cytotox 21µM
Cc1ccc(C(=O)Nc2cccc(C(F)(F)F)c2)cc1Nc1cnccn1	DT40 TDP1 no CPT 16.4µM, TDP1 cell CPT 23.1µM
CCOC(=O)N1CCC(N2C(=O)c3ccc(C(=O)Nc4ccc(OC)c(OC)c4)cc3C2=O)CC1	none
COCCNc1nc(-c2cc(C)n(CCc3ccc(OC)cc3)c2C)cs1	DT40 TDP1 no CPT 18µM, TDP1 cell CPT 16µM, KB-V1 MDR tox inconclusive, KB-3-1 cytotox inconclusive
CCOC(=O)c1ccc(CSC(=N)N)o1	DT40 TDP1 no CPT inconclusive, HT1080 IDH1KD tx inconclusive, TDP1 cell CPT 29µM, HT1080-NT tox inconclusive, KB-3-1 cytotox inconclusive
CCOc1ccccc1N1CC(c2nc3ccccc3n2CCCCOc2cc(C)ccc2C)CC1=O (centres undefined)	DT40 TDP1 no CPT inconclusive, TDP1 cell CPT 26µM (no result: HT1080 IDH1KD tx, HT1080-NT tox)
COC(=O)CC1Oc2ccc(Cl)cc2-n2cc(-c3ccc(C)cc3)nc21 (centres undefined)	DT40 TDP1 no CPT 6.5µM, TDP1 cell CPT 9.2µM (no result: HT1080 IDH1KD tx, HT1080-NT tox)
CCN1C(N(C)CCc2c[nH]c3ccccc23)=N[C@@H](c2cccc(C(F)(F)F)c2)C(C(=O)OC)=C1C	DT40 TDP1 no CPT 23µM, TDP1 cell CPT 9.2µM, KB-V1 MDR tox inconclusive
CC(C)c1nc(SCC(=O)N2CCCC2)c2ccccc2n1	DT40 TDP1 no CPT inconclusive, KB-V1 MDR tox 20.6µM
CC(C)CC(=O)O/N=C1\C(=O)N(c2ccccc2)c2ccccc21	DT40 TDP1 no CPT 23µM, TDP1 cell CPT 21µM
O=C(CCCN1C(=O)c2ccccc2C1=O)N1CCc2ccccc2C1	none
COc1cc(C=C2CCC/C(=C\c3ccc(O)c(OC)c3)C2=O)ccc1O	DT40 TDP1 no CPT 7.5µM, TDP1 cell CPT 3.3µM (no result: HT1080 IDH1KD tx, KB-V1 MDR tox, HT1080-NT tox, KB-3-1 cytotox)
COc1ccc(-c2cccc3c2OC(CNC(=O)c2ccc4c(c2)OCO4)C3)nn1 (centres undefined)	none (no result: HT1080 IDH1KD tx, KB-V1 MDR tox, HT1080-NT tox, KB-3-1 cytotox)
CCOC(=O)c1c(C)[nH]c(C)c1S(=O)(=O)N(C)CC(=O)Nc1ccc(C)c(F)c1	none (no result: HT1080 IDH1KD tx, HT1080-NT tox)
CCCCC(=O)NC(NC(=S)N1CCCCCC1)C(Cl)(Cl)Cl (centres undefined)	DT40 TDP1 no CPT 13µM, TDP1 cell CPT 13µM
O=c1cc(-c2ccccc2)[nH]n1-c1nc2ccccc2[nH]1	DT40 TDP1 no CPT inconclusive, HT1080 IDH1KD tx 13µM, TDP1 cell CPT inconclusive, KB-V1 MDR tox inconclusive, HT1080-NT tox 11µM, KB-3-1 cytotox inconclusive
COc1cc(C2NC(=O)NC3=C2C(=O)OC3)cc(OC)c1OC (centres undefined)	TDP1 cell CPT inconclusive
COc1ccccc1/C=N/NS(=O)(=O)c1ccccc1	none
COc1ccccc1-n1c(=S)sc2c(=O)n(Cc3ccco3)c(SC)nc21	KB-V1 MDR tox 15µM
CCOC(=O)c1c(NC(=O)CN2CCCc3ccccc32)sc(C)c1CC	DT40 TDP1 no CPT inconclusive, TDP1 cell CPT inconclusive, KB-V1 MDR tox inconclusive
COc1ccccc1N(C(C)=O)C1=C(Cl)C(=O)c2ccccc2C1=O	DT40 TDP1 no CPT 0.73µM, HT1080 IDH1KD tx 7.3µM, TDP1 cell CPT 0.52µM, HT1080-NT tox 18µM
CC(=O)c1ccc(N2CCN(C(=O)CCCCn3c(=O)[nH]c4ccccc4c3=O)CC2)cc1	DT40 TDP1 no CPT 16µM, TDP1 cell CPT 13µM (no result: HT1080 IDH1KD tx, HT1080-NT tox)
Cc1ccc(C)c2c1CCC(=Cc1ccccc1[N+](=O)[O-])C2=O	DT40 TDP1 no CPT inconclusive, TDP1 cell CPT inconclusive
CCOC(=O)c1cnc(-n2nc(C)cc2C)nc1NCc1ccccc1	DT40 TDP1 no CPT 5.17µM, TDP1 cell CPT 3.26µM, KB-V1 MDR tox 0.92µM, KB-3-1 cytotox inconclusive
CCOC(=O)c1c(C)[nH]c(C(=O)CSc2nc3ccccc3o2)c1C	none
CCNC(=O)C1(C)CCN(C(=O)c2cc(OC)c(OC)c(OC)c2)C1 (centres undefined)	none
Cc1ccccc1-c1nnc(NC(=O)Nc2ccc3ccccc3c2)s1	KB-3-1 cytotox inconclusive (no result: DT40 TDP1 no CPT, HT1080 IDH1KD tx, TDP1 cell CPT, HT1080-NT tox)
Cc1cc(C)cc(NC(=S)/N=C(\N)Nc2nc(C)c3ccccc3n2)c1	DT40 TDP1 no CPT 15µM, TDP1 cell CPT 21µM, KB-V1 MDR tox 18µM, KB-3-1 cytotox inconclusive
N#Cc1ccc(C(=O)Nc2nnc(-c3ccco3)o2)cc1	DT40 TDP1 no CPT 6.5µM, TDP1 cell CPT inconclusive, KB-V1 MDR tox inconclusive, KB-3-1 cytotox inconclusive
Cc1onc(C(=O)NN)c1-c1csc(COc2ccc(Cl)cc2)n1	DT40 TDP1 no CPT 14.6µM, TDP1 cell CPT 20.6µM, KB-3-1 cytotox inconclusive
Cc1ccccc1OCC(=O)N/N=C/c1cn(Cc2ccccc2)c2ccccc12	DT40 TDP1 no CPT inconclusive, HT1080 IDH1KD tx inconclusive, HT1080-NT tox inconclusive, KB-3-1 cytotox inconclusive
O=S1(=O)CC(O)C(NCc2ccco2)C1 (centres undefined)	none
CCOc1ccc(NC(=O)Cn2cc(S(=O)(=O)NC)c(S(=O)(=O)NC)c2)cc1	none (no result: HT1080 IDH1KD tx, HT1080-NT tox)
Cc1c(NC(=O)/C(C#N)=C\c2cccs2)c(=O)n(-c2ccccc2)n1C	none
COc1cc(NCc2ccccc2)c2ncn(C(C)C)c2c1	TDP1 cell CPT inconclusive
COC(=O)c1c(-c2cccs2)csc1NC(=O)COc1ccc(C(C)C)cc1	DT40 TDP1 no CPT 21µM, TDP1 cell CPT inconclusive (no result: HT1080 IDH1KD tx, KB-V1 MDR tox, HT1080-NT tox, KB-3-1 cytotox)
COc1ccc(CCC(=O)N2CCCC(Nc3ccc(C)c(C)c3)C2)cc1OC (centres undefined)	DT40 TDP1 no CPT inconclusive, TDP1 cell CPT inconclusive
COc1ccc(NC(=O)CN(C)C(=O)c2ccc3c(c2)OCCO3)cc1	none
CNc1cccc(-c2cccc(O)c2)n1	none
CSc1nnc(-c2cccc(C)c2)n1N	none
CC(=O)Nc1ccc(Oc2ccc(S(=O)(=O)N3CCCC3)cn2)cc1	none
CCOC(=O)c1c(C)[nH]c(C(=O)COC(=O)c2ccc(O)cc2)c1C	DT40 TDP1 no CPT inconclusive, KB-V1 MDR tox inconclusive
